Reference: the supplement of paper PMC11732987, “Enantioselective OTUD7B fragment discovery through chemoproteomics screening and high-throughput optimisation” (Communications Chemistry, 2025)

Assays:
Assay in all cases: log2 ratio of Biotin-Ahx-Ub-VS probe labelling (fragment/DMSO); higher = less target engagement (more negative = stronger competition), active = hit call of the paper (q ≤ 0.05, log2 ratio ≤ -1)
Conditions in all cases: compound concentration: 200 uM; treatment time: 3 h
USP42 = biological target: T1, USP42 (UniProt Q9H9J4)
T1 sequence (whole entry): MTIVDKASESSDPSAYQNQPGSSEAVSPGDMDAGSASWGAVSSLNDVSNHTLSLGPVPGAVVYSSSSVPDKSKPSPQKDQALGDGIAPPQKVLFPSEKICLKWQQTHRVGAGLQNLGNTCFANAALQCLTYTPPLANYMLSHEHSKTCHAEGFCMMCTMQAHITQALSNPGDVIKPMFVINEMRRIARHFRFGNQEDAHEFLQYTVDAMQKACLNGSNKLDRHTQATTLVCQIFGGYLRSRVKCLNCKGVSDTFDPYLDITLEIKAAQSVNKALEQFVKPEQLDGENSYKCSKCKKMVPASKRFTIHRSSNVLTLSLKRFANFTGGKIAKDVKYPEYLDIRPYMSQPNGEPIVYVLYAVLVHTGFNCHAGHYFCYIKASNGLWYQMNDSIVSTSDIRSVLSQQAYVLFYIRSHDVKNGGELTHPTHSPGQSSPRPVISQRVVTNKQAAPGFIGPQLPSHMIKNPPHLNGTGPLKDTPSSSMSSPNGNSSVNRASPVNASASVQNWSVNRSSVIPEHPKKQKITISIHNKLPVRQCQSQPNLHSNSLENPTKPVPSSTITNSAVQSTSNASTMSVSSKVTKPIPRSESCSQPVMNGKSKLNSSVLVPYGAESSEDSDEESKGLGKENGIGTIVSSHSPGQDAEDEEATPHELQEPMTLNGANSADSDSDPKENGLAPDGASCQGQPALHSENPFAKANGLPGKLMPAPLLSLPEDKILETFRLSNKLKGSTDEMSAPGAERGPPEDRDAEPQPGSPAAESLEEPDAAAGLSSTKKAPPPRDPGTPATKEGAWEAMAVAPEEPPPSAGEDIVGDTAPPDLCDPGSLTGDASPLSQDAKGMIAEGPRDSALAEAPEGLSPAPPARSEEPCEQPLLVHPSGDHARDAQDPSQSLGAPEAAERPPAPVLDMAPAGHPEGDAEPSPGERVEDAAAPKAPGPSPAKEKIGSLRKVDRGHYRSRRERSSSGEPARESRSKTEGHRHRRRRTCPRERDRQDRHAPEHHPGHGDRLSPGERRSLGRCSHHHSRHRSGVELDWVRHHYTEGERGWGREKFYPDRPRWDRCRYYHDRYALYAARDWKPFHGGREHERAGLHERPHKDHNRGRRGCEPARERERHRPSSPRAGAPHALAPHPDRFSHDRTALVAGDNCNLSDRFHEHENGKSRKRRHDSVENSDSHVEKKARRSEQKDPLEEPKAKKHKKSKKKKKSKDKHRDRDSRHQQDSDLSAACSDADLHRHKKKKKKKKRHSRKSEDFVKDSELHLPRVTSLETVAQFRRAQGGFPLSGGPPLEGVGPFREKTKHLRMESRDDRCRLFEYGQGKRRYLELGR
Procedure, shortened: (§1)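 Each value is an average log2 ratio of fragment to vehicle, tested by unpaired t-test. The underlying Spectronaut label-free quantities were global-median-normalised, and only proteins with ≥2 unique peptides were included. Triplicate HEK293T lysate samples (495 µg) were exposed to fragment at 200 µM or vehicle for 3 h, then to Biotin-Ahx-Ub-VS at 0.5 µM final for 1 h, before NeutrAvidin enrichment of labelled DUBs, LysC and trypsin digestion, and diaPASEF LC-MS/MS.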

USP46 = USP46 (UniProt P62068)
Procedure, shortened: as §1

USP47 = biological target: T2, USP47 (UniProt Q96K76)
T2 sequence (whole entry): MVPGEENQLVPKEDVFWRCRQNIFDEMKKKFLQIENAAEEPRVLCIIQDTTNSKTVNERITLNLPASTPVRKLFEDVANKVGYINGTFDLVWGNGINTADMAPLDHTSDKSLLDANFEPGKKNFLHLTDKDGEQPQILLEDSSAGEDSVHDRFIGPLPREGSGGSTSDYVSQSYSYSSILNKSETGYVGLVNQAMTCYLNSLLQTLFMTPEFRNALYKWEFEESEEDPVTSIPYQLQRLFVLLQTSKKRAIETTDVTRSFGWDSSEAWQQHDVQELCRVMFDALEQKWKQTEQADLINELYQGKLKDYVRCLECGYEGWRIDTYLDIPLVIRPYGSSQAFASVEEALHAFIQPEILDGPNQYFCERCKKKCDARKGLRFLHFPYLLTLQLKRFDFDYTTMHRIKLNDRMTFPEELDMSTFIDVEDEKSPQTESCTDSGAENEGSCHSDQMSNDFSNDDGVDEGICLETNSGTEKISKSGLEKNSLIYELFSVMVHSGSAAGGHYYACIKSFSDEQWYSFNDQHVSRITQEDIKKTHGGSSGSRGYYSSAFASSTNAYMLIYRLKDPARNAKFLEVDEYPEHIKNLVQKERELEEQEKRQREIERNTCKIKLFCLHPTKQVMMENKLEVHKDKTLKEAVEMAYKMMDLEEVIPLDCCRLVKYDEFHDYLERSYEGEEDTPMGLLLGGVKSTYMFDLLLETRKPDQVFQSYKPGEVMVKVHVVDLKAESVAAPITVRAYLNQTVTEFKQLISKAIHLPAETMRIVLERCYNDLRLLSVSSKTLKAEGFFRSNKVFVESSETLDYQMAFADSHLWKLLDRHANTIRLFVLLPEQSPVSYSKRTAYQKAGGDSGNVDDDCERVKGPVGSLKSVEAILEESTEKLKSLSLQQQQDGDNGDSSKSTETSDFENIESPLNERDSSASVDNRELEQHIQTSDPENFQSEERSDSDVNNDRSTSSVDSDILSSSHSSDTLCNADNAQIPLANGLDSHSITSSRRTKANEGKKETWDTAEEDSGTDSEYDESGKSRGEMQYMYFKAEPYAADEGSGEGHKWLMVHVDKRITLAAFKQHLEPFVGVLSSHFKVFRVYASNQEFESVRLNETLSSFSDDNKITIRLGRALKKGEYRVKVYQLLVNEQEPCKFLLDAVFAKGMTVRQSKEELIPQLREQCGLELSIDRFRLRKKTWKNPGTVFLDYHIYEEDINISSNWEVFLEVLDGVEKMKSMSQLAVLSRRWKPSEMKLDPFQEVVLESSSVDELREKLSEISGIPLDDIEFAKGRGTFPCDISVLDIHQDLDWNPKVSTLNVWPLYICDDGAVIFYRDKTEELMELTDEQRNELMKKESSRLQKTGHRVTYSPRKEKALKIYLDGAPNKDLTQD
Procedure, shortened: as §1

USP48 = biological target: T3, USP48 (UniProt Q86UV5)
T3 sequence (whole entry): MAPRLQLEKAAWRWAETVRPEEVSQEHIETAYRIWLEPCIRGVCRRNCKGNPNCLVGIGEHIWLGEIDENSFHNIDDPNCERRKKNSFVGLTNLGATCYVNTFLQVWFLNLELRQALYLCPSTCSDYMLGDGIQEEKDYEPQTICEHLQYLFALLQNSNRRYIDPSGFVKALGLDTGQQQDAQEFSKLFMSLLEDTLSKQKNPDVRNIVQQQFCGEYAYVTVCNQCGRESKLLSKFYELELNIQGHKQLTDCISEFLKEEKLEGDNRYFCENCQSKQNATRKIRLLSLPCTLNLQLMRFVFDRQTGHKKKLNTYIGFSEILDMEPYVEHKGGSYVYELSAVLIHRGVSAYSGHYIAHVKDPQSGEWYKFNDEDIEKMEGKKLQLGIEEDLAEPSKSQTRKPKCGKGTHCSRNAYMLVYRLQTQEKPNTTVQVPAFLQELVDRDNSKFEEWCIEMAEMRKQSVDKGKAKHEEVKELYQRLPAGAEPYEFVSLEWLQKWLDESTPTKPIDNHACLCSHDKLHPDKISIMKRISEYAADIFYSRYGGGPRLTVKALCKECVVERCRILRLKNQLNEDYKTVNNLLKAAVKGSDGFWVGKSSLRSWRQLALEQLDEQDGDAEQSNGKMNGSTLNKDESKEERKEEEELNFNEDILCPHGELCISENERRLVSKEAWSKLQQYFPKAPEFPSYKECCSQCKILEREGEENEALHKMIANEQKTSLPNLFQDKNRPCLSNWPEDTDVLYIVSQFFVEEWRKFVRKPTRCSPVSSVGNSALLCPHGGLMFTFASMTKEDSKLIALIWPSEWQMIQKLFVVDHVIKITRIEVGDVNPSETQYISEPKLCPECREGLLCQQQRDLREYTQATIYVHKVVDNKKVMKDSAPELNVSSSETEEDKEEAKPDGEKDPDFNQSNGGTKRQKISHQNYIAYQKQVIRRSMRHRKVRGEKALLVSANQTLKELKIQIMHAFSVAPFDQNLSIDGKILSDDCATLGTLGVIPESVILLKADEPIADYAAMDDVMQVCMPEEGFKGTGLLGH
Procedure, shortened: as §1

USP5 = biological target: T4, USP5 (UniProt P45974)
T4 sequence (whole entry): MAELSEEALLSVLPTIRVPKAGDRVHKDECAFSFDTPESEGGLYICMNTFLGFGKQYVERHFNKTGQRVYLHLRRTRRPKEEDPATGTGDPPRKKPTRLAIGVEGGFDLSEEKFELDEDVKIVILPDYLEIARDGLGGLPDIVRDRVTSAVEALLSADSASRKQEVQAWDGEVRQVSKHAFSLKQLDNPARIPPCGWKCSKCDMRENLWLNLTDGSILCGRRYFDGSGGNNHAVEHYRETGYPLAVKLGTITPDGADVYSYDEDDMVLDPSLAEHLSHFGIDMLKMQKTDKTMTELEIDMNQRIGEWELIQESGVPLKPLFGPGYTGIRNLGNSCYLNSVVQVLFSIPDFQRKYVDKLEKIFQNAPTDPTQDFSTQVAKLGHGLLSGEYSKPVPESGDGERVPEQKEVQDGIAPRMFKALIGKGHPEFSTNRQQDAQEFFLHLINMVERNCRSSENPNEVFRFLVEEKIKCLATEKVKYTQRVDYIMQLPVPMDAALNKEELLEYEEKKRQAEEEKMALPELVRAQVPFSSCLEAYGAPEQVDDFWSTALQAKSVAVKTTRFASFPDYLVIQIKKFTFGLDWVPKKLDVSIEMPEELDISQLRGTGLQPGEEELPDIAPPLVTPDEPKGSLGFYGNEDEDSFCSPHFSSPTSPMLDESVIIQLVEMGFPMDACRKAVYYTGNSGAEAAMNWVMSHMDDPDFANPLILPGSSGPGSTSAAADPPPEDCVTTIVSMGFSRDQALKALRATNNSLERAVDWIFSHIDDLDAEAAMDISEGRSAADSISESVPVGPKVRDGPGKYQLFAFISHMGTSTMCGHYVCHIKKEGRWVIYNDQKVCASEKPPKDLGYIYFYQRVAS
Procedure, shortened: as §1

USP54 = USP54 (UniProt Q70EL1)
Procedure, shortened: as §1

USP7 = USP7 (UniProt Q93009)
Procedure, shortened: as §1

USP8 = biological target: T5, USP8 (UniProt P40818)
T5 sequence (whole entry): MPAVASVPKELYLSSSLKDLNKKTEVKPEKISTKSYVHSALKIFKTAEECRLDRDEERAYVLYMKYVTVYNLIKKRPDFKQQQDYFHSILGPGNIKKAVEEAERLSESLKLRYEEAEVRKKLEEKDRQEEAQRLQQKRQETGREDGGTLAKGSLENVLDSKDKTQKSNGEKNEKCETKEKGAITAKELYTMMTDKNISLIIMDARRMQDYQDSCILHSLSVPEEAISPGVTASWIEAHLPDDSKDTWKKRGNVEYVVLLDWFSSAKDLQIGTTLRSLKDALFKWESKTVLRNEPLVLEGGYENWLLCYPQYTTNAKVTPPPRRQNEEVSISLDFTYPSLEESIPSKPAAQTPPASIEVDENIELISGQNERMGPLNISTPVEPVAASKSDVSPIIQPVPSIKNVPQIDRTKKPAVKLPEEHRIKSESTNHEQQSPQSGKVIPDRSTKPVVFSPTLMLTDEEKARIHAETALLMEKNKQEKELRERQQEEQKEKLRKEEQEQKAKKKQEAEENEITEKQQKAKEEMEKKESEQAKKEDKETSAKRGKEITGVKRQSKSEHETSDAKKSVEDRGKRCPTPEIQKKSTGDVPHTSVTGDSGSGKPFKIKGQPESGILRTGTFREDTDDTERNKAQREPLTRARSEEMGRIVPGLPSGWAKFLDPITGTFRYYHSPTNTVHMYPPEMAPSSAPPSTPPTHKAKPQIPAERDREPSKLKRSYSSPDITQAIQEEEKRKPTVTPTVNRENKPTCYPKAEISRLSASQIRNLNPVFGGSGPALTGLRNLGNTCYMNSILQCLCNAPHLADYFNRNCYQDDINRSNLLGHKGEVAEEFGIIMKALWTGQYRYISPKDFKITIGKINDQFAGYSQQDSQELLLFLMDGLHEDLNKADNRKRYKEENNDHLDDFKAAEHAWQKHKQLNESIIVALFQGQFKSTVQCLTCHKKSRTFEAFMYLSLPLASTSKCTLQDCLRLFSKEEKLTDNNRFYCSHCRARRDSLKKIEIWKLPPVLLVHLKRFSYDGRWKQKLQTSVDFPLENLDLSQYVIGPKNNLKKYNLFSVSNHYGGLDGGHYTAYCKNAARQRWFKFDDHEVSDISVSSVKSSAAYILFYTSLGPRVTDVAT
Procedure, shortened: as §1

USP9X = USP9X (UniProt Q93008)
Procedure, shortened: as §1

UniProt O00487 = biological target: UniProt O00487
Procedure, shortened: as §1

Measured: log2 ratio of Biotin-Ahx-Ub-VS probe labelling

USP54, sequence (Q70EL1 whole entry): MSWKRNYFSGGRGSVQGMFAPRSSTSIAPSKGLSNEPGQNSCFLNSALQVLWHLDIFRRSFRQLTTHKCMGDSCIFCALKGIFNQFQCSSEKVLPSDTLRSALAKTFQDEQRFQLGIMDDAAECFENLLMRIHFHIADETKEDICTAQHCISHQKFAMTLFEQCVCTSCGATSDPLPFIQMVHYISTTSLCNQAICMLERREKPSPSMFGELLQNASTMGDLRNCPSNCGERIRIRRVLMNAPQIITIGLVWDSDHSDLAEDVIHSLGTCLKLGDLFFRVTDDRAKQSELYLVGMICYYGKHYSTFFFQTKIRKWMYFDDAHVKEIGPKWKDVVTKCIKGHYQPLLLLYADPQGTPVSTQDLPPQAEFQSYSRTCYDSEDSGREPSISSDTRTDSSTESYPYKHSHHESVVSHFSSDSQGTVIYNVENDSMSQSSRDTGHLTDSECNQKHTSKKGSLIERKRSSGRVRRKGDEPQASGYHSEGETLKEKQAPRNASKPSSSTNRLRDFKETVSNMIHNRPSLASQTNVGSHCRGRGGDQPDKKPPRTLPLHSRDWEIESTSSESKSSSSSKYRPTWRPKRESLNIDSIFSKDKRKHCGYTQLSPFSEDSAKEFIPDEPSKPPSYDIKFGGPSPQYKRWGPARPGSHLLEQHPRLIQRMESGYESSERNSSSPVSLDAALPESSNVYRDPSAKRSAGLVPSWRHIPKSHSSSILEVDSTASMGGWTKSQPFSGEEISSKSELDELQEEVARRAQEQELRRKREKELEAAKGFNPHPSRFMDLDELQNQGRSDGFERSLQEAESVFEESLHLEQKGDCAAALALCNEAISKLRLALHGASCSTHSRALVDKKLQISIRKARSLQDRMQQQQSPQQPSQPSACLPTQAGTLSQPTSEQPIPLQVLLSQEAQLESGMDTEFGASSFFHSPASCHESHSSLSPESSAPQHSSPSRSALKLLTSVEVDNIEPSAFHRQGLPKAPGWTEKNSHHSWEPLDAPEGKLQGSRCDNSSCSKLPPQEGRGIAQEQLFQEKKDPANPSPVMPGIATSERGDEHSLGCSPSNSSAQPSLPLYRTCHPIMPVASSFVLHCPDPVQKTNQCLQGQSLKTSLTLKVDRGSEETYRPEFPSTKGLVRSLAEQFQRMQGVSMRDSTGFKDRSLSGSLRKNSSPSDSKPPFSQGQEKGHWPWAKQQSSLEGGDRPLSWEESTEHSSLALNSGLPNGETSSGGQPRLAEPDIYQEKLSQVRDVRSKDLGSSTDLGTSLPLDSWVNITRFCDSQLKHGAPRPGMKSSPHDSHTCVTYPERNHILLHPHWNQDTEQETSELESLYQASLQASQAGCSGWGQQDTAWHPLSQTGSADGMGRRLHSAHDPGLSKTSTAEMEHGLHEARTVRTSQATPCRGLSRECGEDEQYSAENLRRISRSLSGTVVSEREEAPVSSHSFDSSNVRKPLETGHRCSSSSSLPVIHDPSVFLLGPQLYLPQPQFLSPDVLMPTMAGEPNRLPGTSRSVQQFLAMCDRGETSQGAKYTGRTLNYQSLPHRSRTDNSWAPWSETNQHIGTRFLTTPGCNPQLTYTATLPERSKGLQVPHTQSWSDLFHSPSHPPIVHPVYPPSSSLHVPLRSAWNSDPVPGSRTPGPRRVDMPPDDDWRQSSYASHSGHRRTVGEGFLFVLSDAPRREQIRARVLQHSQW
USP9X, sequence (Q93008 whole entry): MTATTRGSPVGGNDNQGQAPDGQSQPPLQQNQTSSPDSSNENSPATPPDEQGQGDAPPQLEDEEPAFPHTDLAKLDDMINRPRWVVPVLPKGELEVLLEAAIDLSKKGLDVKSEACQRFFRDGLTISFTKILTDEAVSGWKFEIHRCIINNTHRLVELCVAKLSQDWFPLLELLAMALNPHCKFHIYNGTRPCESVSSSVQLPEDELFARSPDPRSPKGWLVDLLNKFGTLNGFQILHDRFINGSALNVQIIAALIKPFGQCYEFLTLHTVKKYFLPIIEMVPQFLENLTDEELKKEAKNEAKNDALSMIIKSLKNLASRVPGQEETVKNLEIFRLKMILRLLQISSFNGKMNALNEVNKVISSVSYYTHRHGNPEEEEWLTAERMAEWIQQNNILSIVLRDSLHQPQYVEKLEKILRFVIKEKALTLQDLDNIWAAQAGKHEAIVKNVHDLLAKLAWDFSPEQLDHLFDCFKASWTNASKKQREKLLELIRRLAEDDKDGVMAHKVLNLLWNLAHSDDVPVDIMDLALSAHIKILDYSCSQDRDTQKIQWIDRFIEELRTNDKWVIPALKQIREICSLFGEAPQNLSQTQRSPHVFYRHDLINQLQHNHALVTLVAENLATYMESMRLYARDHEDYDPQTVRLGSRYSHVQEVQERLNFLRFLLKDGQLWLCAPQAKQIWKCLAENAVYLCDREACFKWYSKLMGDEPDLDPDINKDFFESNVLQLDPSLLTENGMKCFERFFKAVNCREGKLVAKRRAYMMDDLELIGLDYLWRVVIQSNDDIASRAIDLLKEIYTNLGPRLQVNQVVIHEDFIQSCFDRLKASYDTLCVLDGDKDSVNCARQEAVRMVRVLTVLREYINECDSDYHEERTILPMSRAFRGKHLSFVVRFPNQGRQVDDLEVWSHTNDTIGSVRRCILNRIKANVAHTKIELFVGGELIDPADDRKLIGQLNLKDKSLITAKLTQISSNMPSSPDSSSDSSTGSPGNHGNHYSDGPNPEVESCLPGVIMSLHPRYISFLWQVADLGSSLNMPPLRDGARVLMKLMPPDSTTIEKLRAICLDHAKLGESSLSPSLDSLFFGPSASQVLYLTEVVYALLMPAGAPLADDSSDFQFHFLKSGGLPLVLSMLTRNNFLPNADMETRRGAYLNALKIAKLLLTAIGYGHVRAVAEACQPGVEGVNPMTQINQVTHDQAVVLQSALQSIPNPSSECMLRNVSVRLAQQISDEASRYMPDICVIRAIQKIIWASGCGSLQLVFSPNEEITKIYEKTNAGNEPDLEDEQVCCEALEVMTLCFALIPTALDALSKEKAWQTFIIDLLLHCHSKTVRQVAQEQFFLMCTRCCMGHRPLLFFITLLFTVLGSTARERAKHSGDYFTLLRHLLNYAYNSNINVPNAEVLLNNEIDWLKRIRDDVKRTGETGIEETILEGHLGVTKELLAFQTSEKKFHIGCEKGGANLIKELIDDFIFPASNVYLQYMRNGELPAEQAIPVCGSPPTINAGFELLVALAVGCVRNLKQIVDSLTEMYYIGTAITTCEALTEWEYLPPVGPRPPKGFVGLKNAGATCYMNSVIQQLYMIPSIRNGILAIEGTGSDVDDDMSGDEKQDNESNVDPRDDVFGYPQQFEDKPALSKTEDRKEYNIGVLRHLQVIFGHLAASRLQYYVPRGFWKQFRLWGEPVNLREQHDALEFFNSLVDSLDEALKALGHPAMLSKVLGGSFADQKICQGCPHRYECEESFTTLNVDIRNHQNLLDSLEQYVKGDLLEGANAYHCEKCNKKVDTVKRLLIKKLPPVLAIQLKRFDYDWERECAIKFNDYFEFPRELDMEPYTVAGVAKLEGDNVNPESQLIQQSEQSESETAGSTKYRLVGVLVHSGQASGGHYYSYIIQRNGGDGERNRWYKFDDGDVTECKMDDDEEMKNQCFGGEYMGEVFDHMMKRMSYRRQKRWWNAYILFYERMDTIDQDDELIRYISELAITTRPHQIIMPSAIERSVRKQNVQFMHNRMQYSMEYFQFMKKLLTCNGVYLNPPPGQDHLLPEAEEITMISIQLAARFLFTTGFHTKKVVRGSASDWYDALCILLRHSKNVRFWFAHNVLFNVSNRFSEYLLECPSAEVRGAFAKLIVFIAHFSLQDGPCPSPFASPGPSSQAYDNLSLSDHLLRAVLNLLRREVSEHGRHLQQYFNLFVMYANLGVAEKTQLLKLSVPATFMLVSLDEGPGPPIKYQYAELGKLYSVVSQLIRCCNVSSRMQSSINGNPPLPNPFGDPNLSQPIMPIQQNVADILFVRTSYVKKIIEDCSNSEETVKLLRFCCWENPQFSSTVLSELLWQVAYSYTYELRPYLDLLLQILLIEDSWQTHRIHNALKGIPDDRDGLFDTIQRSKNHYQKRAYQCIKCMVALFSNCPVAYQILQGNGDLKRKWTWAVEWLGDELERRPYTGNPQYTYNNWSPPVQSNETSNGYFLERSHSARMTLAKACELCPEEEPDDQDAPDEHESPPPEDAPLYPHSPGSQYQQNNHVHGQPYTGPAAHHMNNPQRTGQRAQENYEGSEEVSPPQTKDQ
USP46, sequence (P62068 whole entry): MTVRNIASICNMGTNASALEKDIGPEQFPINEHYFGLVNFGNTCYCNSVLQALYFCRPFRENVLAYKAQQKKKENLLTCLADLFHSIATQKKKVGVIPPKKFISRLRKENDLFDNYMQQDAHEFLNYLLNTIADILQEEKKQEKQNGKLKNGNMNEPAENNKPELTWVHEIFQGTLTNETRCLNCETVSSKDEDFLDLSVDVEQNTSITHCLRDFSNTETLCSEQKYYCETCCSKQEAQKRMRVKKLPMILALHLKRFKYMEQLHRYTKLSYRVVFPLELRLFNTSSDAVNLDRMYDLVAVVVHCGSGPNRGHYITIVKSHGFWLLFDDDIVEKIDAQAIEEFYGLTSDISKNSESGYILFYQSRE
UniProt O00487, sequence (O00487 whole entry): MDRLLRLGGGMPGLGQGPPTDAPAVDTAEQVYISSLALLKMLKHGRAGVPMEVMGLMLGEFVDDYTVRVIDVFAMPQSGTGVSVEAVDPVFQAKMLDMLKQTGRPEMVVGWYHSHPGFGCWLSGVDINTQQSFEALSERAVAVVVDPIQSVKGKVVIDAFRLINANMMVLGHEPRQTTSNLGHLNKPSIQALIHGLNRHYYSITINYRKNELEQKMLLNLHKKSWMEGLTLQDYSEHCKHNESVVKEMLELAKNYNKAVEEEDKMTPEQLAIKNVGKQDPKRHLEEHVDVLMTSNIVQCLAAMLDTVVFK

COc1ccccc1C(C)NC(=O)CCl (stereo not given)
inactive: USP42 -0.0523 | USP46 -0.0541 | USP47 -0.334 | USP48 -0.321 | USP5 -0.208 | USP54 0.256 | USP7 -0.235 | USP8 -0.576 | USP9X -0.174 | UniProt O00487 0.0235
